From PubChem BioAssay (NCATS)
Results filed as inconclusive are left out. A number with no mark means an inactive call. Calls come from the whole dose curve; as a rule, active = well fitted activation curve with a large enough effect; inconclusive = small, poorly fitted or top-dose-only effect; inactive = no such curve, though single readings can be large or run the other way.

Target: Cellular tumor antigen p53 (Homo sapiens) (UniProt P04637)
Test: Primary qHTS for small molecule compounds that upregulate eGFP-tagged delta133p53alpha (in N-terminal) cells. (AID 2060322);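 note: series mostly up to about 56 µM; 0% = DMSO vehicle and 100% = reference activator; nearly all actives have a fitted effect of over 75% in size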
Conditions: NCI-H358 eGFP-delta133p53alpha fluorescence, 24 h; activation: active compounds read high
Summary of the method: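 NCI-H358 cells pre-induced 24 h with 10 ng/ml doxycycline to express N-terminal eGFP-delta133p53alpha, then dosed 24 h at 37C without doxycycline; fixed, Hoechst-stained, GFP intensity by laser scanning cytometry, normalized to DMSO (0%) and 57.5 uM 5-azacytidine (100%).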

Cellular tumor antigen p53 (Homo sapiens), sequence (P04637 whole entry, looked up): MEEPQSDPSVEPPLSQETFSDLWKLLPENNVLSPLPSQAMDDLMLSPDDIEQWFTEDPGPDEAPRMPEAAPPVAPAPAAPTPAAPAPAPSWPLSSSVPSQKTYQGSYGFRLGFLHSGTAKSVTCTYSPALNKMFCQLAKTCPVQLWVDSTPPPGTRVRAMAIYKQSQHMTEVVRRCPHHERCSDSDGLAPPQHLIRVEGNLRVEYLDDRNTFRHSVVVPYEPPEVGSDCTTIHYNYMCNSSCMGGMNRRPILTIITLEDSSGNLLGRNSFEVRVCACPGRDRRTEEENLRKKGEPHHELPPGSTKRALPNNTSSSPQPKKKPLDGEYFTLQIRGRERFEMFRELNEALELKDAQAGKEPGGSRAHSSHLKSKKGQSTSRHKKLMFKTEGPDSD

First: C[C@@H]1[C@H](O)[C@@H](C)C=CC=CC=CC=CC=CC=CC=C[C@H](O[C@@H]2O[C@H](C)[C@H](O)[C@H](N)[C@@H]2O)C[C@@H]2O[C@](O)(C[C@@H](O)C[C@@H](O)[C@H](O)CC[C@@H](O)C[C@@H](O)CC(=O)O[C@H]1C)C[C@H](O)[C@@H]2C(=O)O
Second: CC[C@H](NC(=O)[C@H](C)NC)C(=O)N1C[C@@H](O)C[C@H]1Cc1c(-c2[nH]c3cc(F)ccc3c2C[C@H]2C[C@H](O)CN2C(=O)[C@H](CC)NC(=O)[C@H](C)NC)[nH]c2cc(F)ccc12
The activation of the first is lower: -1.15% for the first, 21.3% for the second.

Going from `CNCCN1CCC(OCc2ccccc2)CC1` to `CC(O)COc1ccccc1` (stereo not drawn), the activation rises from -13.4% to -13%.

Going from `O=C(CCN1CCN(CCO)CC1)N1c2ccccc2Sc2ccc(C(F)(F)F)cc21` to `COc1cc2c(cc1OC)[C@@H]1Cc3ccc(OC)c(OC)c3CN1CC2`, the activation rises from -5.08% to 19.3%.

First: O=C(O)c1ccc(S(=O)(=O)N(Cl)Cl)cc1
Second: O=C(O)CCC(=O)OC[C@@H](NC(=O)C(Cl)Cl)[C@H](O)c1ccc([N+](=O)[O-])cc1
The activation of the first is higher: 20.9% for the first, 15.1% for the second.

Compared with `CC(N)CCCC(C)(C)O` (stereo not drawn), `OC[C@@H](O)[C@@H](O)[C@H](O)[C@H](O)CO` is lower in activation: -2.82% for the first, -9.21% for the second.

First: O=C(O)C1CCC1
Second: CCc1c(C(=O)Nc2cc(S(=O)(=O)N(CC)CC)ccc2O)[nH]c(C)c1C(C)=O
The activation of the first is higher: -6.69% for the first, -38% for the second.

Compound `COc1ccc2nc(SCc3ncc(C)c(OC)c3C)[nH]c2c1` has an activation of 7.34%.
